PubChem BioAssay (EPA / NIEHS)
Inconclusive results are not listed. Activity calls are given as the source filed them. The calls were made as follows: active = hit-call score of the fitted dose curve at least 0.9, where 1 is the maximum; inconclusive = response in the unintended direction; inactive = score below 0.9.

Columns and labels:
[1] = molecular target: human Mitogen- and Stress-activated Protein Kinase-1 (Msk1), RPS6KA5 (gene 9252) (UniProt O75582); experiment: NVS_ENZ_hMsk1: NovaScreen (NVS) Enzymatic Assay for human Mitogen- and Stress-activated Protein Kinase-1 (Msk1) (AID 2283187)
Chain of human Mitogen- and Stress-activated Protein Kinase-1 (Msk1), RPS6KA5 (gene 9252) (O75582 whole entry, looked up): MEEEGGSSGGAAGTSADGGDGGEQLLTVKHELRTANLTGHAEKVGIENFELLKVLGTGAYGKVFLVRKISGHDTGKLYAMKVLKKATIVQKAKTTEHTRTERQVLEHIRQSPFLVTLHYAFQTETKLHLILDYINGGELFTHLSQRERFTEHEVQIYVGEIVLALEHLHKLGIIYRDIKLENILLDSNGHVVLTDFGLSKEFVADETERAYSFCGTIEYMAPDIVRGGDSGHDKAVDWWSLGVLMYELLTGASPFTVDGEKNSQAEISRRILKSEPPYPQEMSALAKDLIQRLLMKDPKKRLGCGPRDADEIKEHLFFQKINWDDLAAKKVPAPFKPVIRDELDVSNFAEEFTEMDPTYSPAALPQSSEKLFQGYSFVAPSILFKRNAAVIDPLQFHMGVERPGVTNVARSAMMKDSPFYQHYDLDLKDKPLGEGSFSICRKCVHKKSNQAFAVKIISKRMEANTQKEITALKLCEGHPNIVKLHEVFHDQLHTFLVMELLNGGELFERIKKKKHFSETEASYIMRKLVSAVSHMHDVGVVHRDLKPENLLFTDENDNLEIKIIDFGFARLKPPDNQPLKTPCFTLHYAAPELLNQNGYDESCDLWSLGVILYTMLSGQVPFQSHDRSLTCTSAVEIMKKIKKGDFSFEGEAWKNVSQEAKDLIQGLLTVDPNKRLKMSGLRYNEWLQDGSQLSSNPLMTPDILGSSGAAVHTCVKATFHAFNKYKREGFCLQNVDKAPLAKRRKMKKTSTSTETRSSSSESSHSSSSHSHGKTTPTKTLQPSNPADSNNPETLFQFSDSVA
In short: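 Recombinant kinase with fluorescent substrate; product separated by electrophoretic mobility shift, read 1 h after dosing. Screened in duplicate at 25 uM; hits (e.g. ≥30% inhibition) tested in concentration–response up to 50 uM. DMSO baseline.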

[2] = molecular target: human Phosphodiesterase 5 (PDE5), PDE5A (gene 8654) (UniProt O76074); experiment: NVS_ENZ_hPDE5: NovaScreen (NVS) Enzymatic Assay for human Phosphodiesterase 5 (PDE5) (AID 2283194)
In short: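 Recombinant human PDE5 with specific substrate, read 1 h after dosing by fluorescence with electrophoretic mobility-shift separation of substrate and product. Initial single-concentration duplicate screen at 25 uM, actives followed in concentration series; loss of activity versus DMSO.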

[3] = molecular target: human Phosphoinositide 3-kinase alpha (PI3Ka), PIK3CA (gene 5290) (UniProt P42336); experiment: NVS_ENZ_hPI3Ka: NovaScreen (NVS) Enzymatic Assay for human Phosphoinositide 3-kinase alpha (PI3Ka) (AID 2283196)
Chain of human Phosphoinositide 3-kinase alpha (PI3Ka), PIK3CA (gene 5290) (P42336 whole entry, looked up): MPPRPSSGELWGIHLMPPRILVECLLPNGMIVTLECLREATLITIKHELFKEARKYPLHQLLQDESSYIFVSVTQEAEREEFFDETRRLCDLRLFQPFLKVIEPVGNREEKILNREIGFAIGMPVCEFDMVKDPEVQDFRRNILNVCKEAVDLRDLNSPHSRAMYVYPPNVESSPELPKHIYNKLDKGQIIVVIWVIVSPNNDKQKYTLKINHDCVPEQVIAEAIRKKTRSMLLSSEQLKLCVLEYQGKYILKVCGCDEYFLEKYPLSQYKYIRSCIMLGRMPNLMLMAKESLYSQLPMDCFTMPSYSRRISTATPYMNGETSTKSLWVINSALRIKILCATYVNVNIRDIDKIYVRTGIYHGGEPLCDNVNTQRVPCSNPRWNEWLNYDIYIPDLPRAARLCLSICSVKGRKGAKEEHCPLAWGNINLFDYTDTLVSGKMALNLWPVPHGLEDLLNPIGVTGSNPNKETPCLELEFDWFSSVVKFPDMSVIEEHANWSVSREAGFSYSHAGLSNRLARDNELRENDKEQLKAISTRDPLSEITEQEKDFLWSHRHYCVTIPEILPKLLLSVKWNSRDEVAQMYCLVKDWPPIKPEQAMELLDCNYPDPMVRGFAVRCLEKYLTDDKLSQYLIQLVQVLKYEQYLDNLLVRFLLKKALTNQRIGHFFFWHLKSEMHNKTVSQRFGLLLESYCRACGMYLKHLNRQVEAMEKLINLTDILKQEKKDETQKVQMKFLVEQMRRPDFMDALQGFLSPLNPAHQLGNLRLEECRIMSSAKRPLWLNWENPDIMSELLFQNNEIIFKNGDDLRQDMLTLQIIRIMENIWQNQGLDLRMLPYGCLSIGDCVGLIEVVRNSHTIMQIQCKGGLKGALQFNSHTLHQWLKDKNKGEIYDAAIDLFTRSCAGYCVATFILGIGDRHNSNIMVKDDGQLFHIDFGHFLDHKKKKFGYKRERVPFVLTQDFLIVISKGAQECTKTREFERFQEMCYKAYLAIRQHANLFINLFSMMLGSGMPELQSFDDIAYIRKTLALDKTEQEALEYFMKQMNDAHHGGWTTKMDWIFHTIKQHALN
In short: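 Recombinant human PI3Kα with fluorescent substrate, 1 h, product separated by electrophoretic mobility shift; 25 uM duplicate screen, hits (e.g., 30% inhibition) retested singly up to 50 uM; loss of signal vs DMSO.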

[4] = molecular target: Tyrosine-protein phosphatase non-receptor type 11 (Homo sapiens) (UniProt Q06124); experiment: NVS_ENZ_hPTPN11: NovaScreen (NVS) Enzymatic Assay for human Protein Tyrosine Phosphatase Non-receptor Type 11 (PTPN11) (AID 2283202)
Chain of Tyrosine-protein phosphatase non-receptor type 11 (Homo sapiens) (Q06124 whole entry, looked up): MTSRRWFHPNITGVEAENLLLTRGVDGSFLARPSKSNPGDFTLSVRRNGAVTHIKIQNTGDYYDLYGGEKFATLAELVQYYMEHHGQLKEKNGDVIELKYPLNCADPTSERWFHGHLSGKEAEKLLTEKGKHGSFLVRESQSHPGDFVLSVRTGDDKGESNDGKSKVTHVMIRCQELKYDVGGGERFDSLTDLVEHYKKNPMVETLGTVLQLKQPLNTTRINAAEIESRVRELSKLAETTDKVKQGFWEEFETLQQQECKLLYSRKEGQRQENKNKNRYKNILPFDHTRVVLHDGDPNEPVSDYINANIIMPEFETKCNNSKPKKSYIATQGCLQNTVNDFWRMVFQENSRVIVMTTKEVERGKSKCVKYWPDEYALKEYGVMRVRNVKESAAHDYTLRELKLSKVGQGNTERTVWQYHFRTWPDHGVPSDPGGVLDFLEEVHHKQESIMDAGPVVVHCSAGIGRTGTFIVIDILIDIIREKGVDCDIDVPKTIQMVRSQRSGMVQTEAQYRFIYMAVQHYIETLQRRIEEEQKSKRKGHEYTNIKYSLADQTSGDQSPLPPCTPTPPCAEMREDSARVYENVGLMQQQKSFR
In short: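 Recombinant human PTPN11 activity on a fluorescent substrate, with substrate/product separated by electrophoretic mobility shift; read 0.5 h after dosing, loss of signal vs DMSO. Duplicate 25 uM screen, then concentration-response up to 50 uM.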

[5] = molecular target: Tyrosine-protein phosphatase non-receptor type 12 (Homo sapiens) (UniProt Q05209); experiment: NVS_ENZ_hPTPN12: NovaScreen (NVS) Enzymatic Assay for human Protein Tyrosine Phosphatase Non-receptor Type 12 (PTPN12) (AID 2283204)
In short: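 Single-concentration duplicates (25 uM) preceded singleton concentration-response up to 50 uM for chemicals passing threshold. Cell-free recombinant PTPN12 activity was read 1.33 h after dosing via fluorescence after mobility-shift separation; loss of signal versus DMSO.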

[6] = molecular target: Tyrosine-protein phosphatase non-receptor type 13 (Homo sapiens) (UniProt Q12923); experiment: NVS_ENZ_hPTPN13: NovaScreen (NVS) Enzymatic Assay for human Protein Tyrosine Phosphatase Non-receptor Type 13 (PTPN13) (AID 2283205)
In short: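 Cell-free assay of recombinant human PTPN13 with a fluorescent substrate, product separated by electrophoretic mobility shift and read 0.5 h after dosing. Primary screen at 25 uM in duplicate, then concentration-response up to 50 uM. Loss of signal fitted against DMSO.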

[7] = molecular target: human Protein Tyrosine Phosphatase Non-receptor Type 9 (PTPN9), PTPN9 (gene 5780) (UniProt P43378); experiment: NVS_ENZ_hPTPN9: NovaScreen (NVS) Enzymatic Assay for human Protein Tyrosine Phosphatase Non-receptor Type 9 (PTPN9) (AID 2283209)
Chain of human Protein Tyrosine Phosphatase Non-receptor Type 9 (PTPN9), PTPN9 (gene 5780) (P43378 whole entry, looked up): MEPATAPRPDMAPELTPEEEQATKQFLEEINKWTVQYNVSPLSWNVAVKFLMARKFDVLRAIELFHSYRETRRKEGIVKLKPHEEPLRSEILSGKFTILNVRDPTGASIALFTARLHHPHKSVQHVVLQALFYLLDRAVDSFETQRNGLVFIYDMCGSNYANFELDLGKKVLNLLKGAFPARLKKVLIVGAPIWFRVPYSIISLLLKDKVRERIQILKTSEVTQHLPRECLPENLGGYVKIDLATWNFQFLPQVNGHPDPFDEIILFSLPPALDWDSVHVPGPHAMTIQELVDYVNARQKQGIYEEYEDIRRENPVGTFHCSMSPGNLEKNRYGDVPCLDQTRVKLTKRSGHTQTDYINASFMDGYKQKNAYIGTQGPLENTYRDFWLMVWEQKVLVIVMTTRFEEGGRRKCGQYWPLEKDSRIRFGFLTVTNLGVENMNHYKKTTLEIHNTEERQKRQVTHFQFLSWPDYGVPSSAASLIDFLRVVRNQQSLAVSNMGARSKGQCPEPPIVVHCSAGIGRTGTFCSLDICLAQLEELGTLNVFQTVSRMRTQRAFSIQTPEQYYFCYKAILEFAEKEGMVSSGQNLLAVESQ
In short: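 Sf9-expressed enzyme in a cell-free assay, fluorescence read 1.33 h after dosing with mobility-shift separation of substrate and product. Tested at 25 uM in duplicate, then up to 50 uM; signal loss versus DMSO.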

[8] = molecular target: human Protein Tyrosine Phosphatase Non-receptor Type 6 (PTPN6), PTPN6 (gene 5777) (UniProt P29350); experiment: NVS_ENZ_hPTPN6: NovaScreen (NVS) Enzymatic Assay for human Protein Tyrosine Phosphatase Non-receptor Type 6 (PTPN6) (AID 2283210)
In short: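 Cell-free assay with recombinant PTPN6 expressed in SF9 cells, fluorescent substrate, product separated from substrate by electrophoretic mobility shift; read 1.33 hours after dosing. Primary screen in duplicate at 25 uM, actives retested in concentration series; DMSO baseline.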

[9] = molecular target: human Protein Tyrosine Phosphatase Receptor Type F (PTPRF), PTPRF (gene 5792) (UniProt P10586); experiment: NVS_ENZ_hPTPRF: NovaScreen (NVS) Enzymatic Assay for human Protein Tyrosine Phosphatase Receptor Type F (PTPRF) (AID 2283213)
In short: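 Cell-free fluorescence enzyme assay with recombinant protein and substrate; product separated by electrophoretic mobility shift. Read 1 h after dosing, single 25 uM duplicate screen, then concentration-response up to 50 uM; loss of signal vs DMSO.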

[10] = molecular target: human Matrix Metalloproteinase-9 (MMP9), MMP9 (gene 4318) (UniProt P14780); experiment: NVS_ENZ_hMMP9: NovaScreen (NVS) Enzymatic Assay for human Matrix Metalloproteinase-9 (MMP9) (AID 2283190);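 also: cell-free recombinant MMP9 protease activity read by fluorescent substrate signal; active means inhibition seen as loss of fluorescence signal versus DMSO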
Chain of human Matrix Metalloproteinase-9 (MMP9), MMP9 (gene 4318) (P14780 whole entry, looked up): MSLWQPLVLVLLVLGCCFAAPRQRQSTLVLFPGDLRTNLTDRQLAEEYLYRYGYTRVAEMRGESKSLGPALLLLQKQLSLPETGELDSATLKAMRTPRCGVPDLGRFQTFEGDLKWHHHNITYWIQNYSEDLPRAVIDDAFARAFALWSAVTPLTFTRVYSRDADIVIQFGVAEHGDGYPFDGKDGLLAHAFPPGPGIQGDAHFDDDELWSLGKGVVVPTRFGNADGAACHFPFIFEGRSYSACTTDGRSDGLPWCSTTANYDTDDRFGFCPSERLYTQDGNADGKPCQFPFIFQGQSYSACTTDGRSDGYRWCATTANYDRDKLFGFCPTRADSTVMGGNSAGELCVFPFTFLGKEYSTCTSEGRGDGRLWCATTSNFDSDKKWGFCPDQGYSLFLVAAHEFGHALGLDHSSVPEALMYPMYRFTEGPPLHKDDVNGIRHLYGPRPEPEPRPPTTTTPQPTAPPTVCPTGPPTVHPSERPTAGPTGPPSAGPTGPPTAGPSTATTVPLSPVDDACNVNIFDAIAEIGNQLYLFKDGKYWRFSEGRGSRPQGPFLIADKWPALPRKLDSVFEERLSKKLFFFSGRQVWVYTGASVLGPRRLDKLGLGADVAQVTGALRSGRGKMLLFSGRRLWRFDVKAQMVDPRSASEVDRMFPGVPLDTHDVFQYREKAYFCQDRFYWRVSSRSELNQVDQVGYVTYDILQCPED
In short: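 Cell-free recombinant MMP9 enzyme activity measured by fluorescence intensity 1 h after dosing. Primary screen in duplicate at 25 uM, actives followed in concentration series; loss of signal relative to DMSO.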

[11] = molecular target: cAMP-dependent protein kinase catalytic subunit alpha (Homo sapiens) (UniProt P17612); experiment: NVS_ENZ_hPKA: NovaScreen (NVS) Enzymatic Assay for human Protein Kinase A (PKA) (AID 2283192)
In short: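 Recombinant human PKA with specific fluorescent substrate, product separated by electrophoretic mobility shift, read 1 h after dosing. Primary screen at 25 uM in duplicate; actives then run in concentration-response up to 50 uM, activity relative to DMSO.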

[12] = molecular target: human Phosphodiesterase 4A1 (PDE4A1), PDE4A (gene 5141) (UniProt P27815); experiment: NVS_ENZ_hPDE4A1: NovaScreen (NVS) Enzymatic Assay for human Phosphodiesterase 4A1 (PDE4A1) (AID 2283191)
In short: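 Cell-free recombinant human PDE4A1 with fluorescent substrate; product separated by electrophoretic mobility shift, 1 h. Screened at 25 uM, then up to 50 uM in concentration-response; loss of signal fitted against DMSO.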

[13] = molecular target: human Phosphodiesterase 10 (PDE10), PDE10A (gene 10846) (UniProt Q9Y233); experiment: NVS_ENZ_hPDE10: NovaScreen (NVS) Enzymatic Assay for human Phosphodiesterase 10 (PDE10) (AID 2283195)
In short: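 Recombinant human PDE10 with fluorescent substrate, 1 h, product separated by electrophoretic mobility shift. Loss of enzyme activity fitted against DMSO; initial screen 25 uM in duplicate, actives run to 50 uM maximum.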

[14] = molecular target: human Protein Phosphatase, Mg2+/Mn2+ Dependent 1A (PPM1A), PPM1A (gene 5494) (UniProt P35813); experiment: NVS_ENZ_hPPM1A: NovaScreen (NVS) Enzymatic Assay for human Protein Phosphatase, Mg2+/Mn2+ Dependent 1A (PPM1A) (AID 2283198)
Chain of human Protein Phosphatase, Mg2+/Mn2+ Dependent 1A (PPM1A), PPM1A (gene 5494) (P35813 whole entry, looked up): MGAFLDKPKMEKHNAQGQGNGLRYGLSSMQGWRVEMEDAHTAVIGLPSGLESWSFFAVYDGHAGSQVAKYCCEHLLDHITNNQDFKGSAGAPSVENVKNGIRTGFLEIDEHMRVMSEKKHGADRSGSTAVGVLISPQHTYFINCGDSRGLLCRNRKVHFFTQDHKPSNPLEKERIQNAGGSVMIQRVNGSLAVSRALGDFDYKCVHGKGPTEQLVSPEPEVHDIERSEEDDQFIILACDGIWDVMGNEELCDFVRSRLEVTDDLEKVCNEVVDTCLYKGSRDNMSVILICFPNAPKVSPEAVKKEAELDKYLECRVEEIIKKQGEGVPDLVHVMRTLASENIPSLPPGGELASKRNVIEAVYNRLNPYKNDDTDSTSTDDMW
In short: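 Cell-free recombinant PPM1A phosphatase assay with fluorescent substrate, read 1 h after dosing by electrophoretic mobility shift. Chemicals screened in duplicate at 25 uM, then in concentration-response up to 50 uM; loss of activity versus DMSO.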

[15] = molecular target: Serine/threonine-protein phosphatase PP1-alpha catalytic subunit (Homo sapiens) (UniProt P62136); experiment: NVS_ENZ_hPPP1CA: NovaScreen (NVS) Enzymatic Assay for human Protein Phosphatase 1 Aatalytic subunit Alpha (PPP1CA) (AID 2283200)
In short: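 Recombinant enzyme activity read by fluorescence with electrophoretic mobility shift separating substrate from product, 1.33 h after dosing; loss of signal vs DMSO baseline. Primary screen in duplicate at 25 uM; actives retested in concentration-response up to 50 uM.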

[16] = molecular target: human Protein Tyrosine Phosphatase Non-receptor Type 4 (PTPN4), PTPN4 (gene 5775) (UniProt P29074); experiment: NVS_ENZ_hPTPN4: NovaScreen (NVS) Enzymatic Assay for human Protein Tyrosine Phosphatase Non-receptor Type 4 (PTPN4) (AID 2283208)
Chain of human Protein Tyrosine Phosphatase Non-receptor Type 4 (PTPN4), PTPN4 (gene 5775) (P29074 whole entry, looked up): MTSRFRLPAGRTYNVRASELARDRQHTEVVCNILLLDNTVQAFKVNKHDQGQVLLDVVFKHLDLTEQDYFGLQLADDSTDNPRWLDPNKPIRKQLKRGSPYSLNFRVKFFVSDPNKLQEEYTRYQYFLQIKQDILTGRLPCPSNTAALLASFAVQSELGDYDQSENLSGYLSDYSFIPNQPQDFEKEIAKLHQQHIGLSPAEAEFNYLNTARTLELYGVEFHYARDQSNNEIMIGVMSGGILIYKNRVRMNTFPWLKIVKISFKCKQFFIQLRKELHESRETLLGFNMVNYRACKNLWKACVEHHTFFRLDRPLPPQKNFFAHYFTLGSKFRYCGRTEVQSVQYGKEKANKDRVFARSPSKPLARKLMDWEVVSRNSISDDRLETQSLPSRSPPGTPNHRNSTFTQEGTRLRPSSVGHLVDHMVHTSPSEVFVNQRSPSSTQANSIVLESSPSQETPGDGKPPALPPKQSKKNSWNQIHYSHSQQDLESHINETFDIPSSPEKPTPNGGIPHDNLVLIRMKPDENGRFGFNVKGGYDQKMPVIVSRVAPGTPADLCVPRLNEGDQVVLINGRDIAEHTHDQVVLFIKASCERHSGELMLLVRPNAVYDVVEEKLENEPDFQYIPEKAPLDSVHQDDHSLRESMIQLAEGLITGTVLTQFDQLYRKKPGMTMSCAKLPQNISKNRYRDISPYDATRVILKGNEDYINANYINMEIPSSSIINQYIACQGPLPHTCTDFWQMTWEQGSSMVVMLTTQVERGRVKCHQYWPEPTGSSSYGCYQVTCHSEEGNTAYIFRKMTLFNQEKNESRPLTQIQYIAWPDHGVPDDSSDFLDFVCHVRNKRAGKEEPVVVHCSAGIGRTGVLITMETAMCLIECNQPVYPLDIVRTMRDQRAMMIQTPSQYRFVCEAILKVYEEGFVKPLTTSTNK
In short: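 Cell-free assay of PTPN4 expressed in Sf9 cells, using a fluorescent substrate with product separated by mobility shift; read 1.33 h after dosing. Single-point screen at 25 uM, then concentration-response up to 50 uM. Loss of signal relative to DMSO.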

[17] = molecular target: Tyrosine-protein phosphatase non-receptor type 14 (Homo sapiens) (UniProt Q15678); experiment: NVS_ENZ_hPTPN14: NovaScreen (NVS) Enzymatic Assay for human Protein Tyrosine Phosphatase Non-receptor Type 14 (PTPN14) (AID 2283206)
In short: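 Cell-free recombinant human PTPN14 with fluorescent substrate, read 0.5 h after dosing by fluorescence and electrophoretic mobility shift separating substrate from product. Primary screen at 25 uM in duplicate; hits run to 50 uM maximum; loss of signal versus DMSO.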

[18] = molecular target: human Protein Tyrosine Phosphatase Non-receptor Type 1 (PTPN1), PTPN1 (gene 5770) (UniProt P18031); experiment: NVS_ENZ_hPTPN1: NovaScreen (NVS) Enzymatic Assay for human Protein Tyrosine Phosphatase Non-receptor Type 1 (PTPN1) (AID 2283201)
In short: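 Cell-free fluorogenic-substrate activity assay on recombinant enzyme, read 1.33 h after dosing by fluorescence and electrophoretic mobility shift; loss of signal vs DMSO baseline. Primary screen in duplicate at 25 uM, hits then run in concentration-response up to 50 uM.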

[19] = molecular target: human Protein Tyrosine Phosphatase Receptor Type B (PTPRB), PTPRB (gene 5787) (UniProt P23467); experiment: NVS_ENZ_hPTPRB: NovaScreen (NVS) Enzymatic Assay for human Protein Tyrosine Phosphatase Receptor Type B (PTPRB) (AID 2283211)
In short: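 Recombinant human PTPRB with a fluorescent substrate, product separated by electrophoretic mobility shift; read 1 h after dosing. Primary screen in duplicate at 25 uM; actives then retested in concentration series; loss of signal versus DMSO.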

CCc1c(C(=O)NN2CCCCC2)nn(-c2ccc(Cl)cc2Cl)c1-c1ccc(Br)cc1
outcome [1]: inactive | outcome [2]: inactive | outcome [3]: inactive | outcome [4]: inactive | outcome [5]: inactive | AC50 [6]: 0.0976 µM (active) | outcome [7]: inactive | outcome [8]: inactive | outcome [9]: inactive

CNC(=O)[C@H]1O[C@@H](n2cnc3c(NCc4cc(Cl)ccc4OCc4cc(C)no4)ncnc32)[C@H](O)[C@@H]1N
AC50 [10]: 8.35 µM (active) | outcome [11]: inactive | outcome [2]: inactive

O=C(O)Cc1ccccc1Nc1c(Cl)cccc1Cl
outcome [10]: inactive | outcome [8]: inactive

CNCc1cc(F)ccc1Oc1ccc(Cl)c(Cl)c1
outcome [12]: inactive | outcome [13]: inactive

O=C(OCCCCCOC(=O)c1ccccc1)c1ccccc1
outcome [11]: inactive | outcome [14]: inactive | outcome [15]: inactive | outcome [16]: inactive | outcome [7]: inactive | outcome [9]: inactive

CCCc1cc(=O)[nH]c(=S)[nH]1
AC50 [10]: 8.66 µM (active) | outcome [6]: inactive

CC1=C(/C=C/C(C)=C/C=C/C(C)=C/CO)C(C)(C)CCC1
outcome [1]: inactive | outcome [12]: inactive | outcome [2]: inactive

Cc1nc(-c2ccc3c(c2)CCN(CCC2CCC(NC(=O)/C=C/c4ccc(F)cc4)CC2)CC3)no1 (stereo not given)
outcome [2]: inactive | AC50 [13]: 3.71 µM (active) | outcome [3]: inactive | outcome [5]: inactive

Cc1cc(NC(=O)C(=O)O)cc(C)c1Oc1ccc(O)c2c1CCC2
AC50 [2]: 8.94 µM (active) | outcome [14]: inactive

Cc1cccc(C)c1O
outcome [2]: inactive

CC=Cc1ccc(O)c(OC)c1
outcome [2]: inactive

NCC1(Cc2noc(=O)[nH]2)CCCCC1
outcome [13]: inactive

Cc1c(C(=O)O)c(O)cc2c1C(=O)c1c(O)c([C@@H]3O[C@H](CO)[C@@H](O)[C@H](O)[C@H]3O)c(O)c(O)c1C2=O
AC50 [10]: 4.45 µM (active) | outcome [12]: inactive

O=c1[nH]cc(F)c(=O)[nH]1
outcome [2]: inactive | outcome [14]: inactive

CCNc1cccc(C)c1
outcome [10]: inactive

CC(=O)Oc1ccccc1C(=O)O
outcome [12]: inactive | outcome [2]: inactive

Cc1ccc(C)c(C)c1
outcome [2]: inactive | outcome [8]: inactive

NCCO
outcome [1]: inactive | outcome [10]: inactive | outcome [11]: inactive | outcome [4]: inactive | outcome [5]: inactive | outcome [17]: inactive

CCOC(=O)C(C)(C)Oc1ccc(Cl)cc1
outcome [13]: inactive | outcome [3]: inactive | outcome [18]: inactive | outcome [4]: inactive | outcome [5]: inactive | outcome [6]: inactive | outcome [7]: inactive

CCCCc1ccc2c(n1)[C@@H](c1ccc(OC)cc1C[C@H](C)C(=O)O)[C@H](C(=O)O)[C@H]2c1ccc2c(c1)OCO2
outcome [10]: inactive

NS(=O)(=O)c1cc2c(cc1Cl)NCNS2(=O)=O
outcome [10]: inactive | outcome [7]: inactive

O=C(N[C@@H](Cc1ccccc1)[C@@H](O)C(=O)N1C[C@@H](O)[C@@H](O)C1)c1cc2cc(Cl)ccc2[nH]1
outcome [10]: inactive | outcome [12]: inactive | outcome [2]: inactive

FC(F)(F)C(F)(F)C(F)(F)C(F)(F)C(F)(F)C(F)(F)CCI
outcome [1]: inactive | outcome [11]: inactive | AC50 [2]: 19.7 µM (active) | outcome [15]: inactive | outcome [18]: inactive | outcome [5]: inactive | outcome [16]: inactive | outcome [19]: inactive

Nc1ccccc1N
outcome [10]: inactive | AC50 [2]: 18.1 µM (active) | AC50 [7]: 9.86 µM (active)

CC(C)c1ccc(C(=O)N=C(N)N)cc1S(C)(=O)=O
outcome [3]: inactive | outcome [9]: inactive

C1CCC(SSC2CCCCC2)CC1
outcome [18]: inactive | outcome [17]: inactive

Cc1ccc2ncccc2c1
outcome [4]: inactive | outcome [16]: inactive

CC1(C)CC(N=C=O)CC(C)(CN=C=O)C1 (stereo not given)
AC50 [6]: 6.77 µM (active)

COc1cc(-c2nc(NC(=O)c3cc4cc(C)cc(C)c4n3CC(=O)O)sc2CCC2CCCCC2)c(OC)cc1Cl
AC50 [6]: 6.01 µM (active)

CC(=O)OC/C=C(\C)CCC=C(C)C
outcome [17]: inactive

Nc1ccc2c(c1)C(=O)c1ccccc1C2=O
outcome [16]: inactive
